One assay addresses C17orf89. Nature of the assay: pooled miR-30 sensor sort-seq; sequence = guide strand. The following applies: shRNA.
As to TCGCACGCGGCCCCACACCGCT, the sensor-assay potency score (higher = more potent) was -1.58. Still for that read-out and setting: in the case of AGGCCTGCACGCACCTGCCGTA it was -1.48; in that of TTCTTGGCCGCAGCGGCGAAGC, -1.54; in that of TCCCGCGCGCAGAAGTCCTTAC, -1.42. The sequence TTGGCCGCAGCGGCGAAGCAGC came in with a sensor-assay potency score (higher = more potent) of -1.67. The sequence TCTTCTTGGCCGCAGCGGCGAA displayed a sensor-assay potency score (higher = more potent) of -1.65. TCGAACTCCCGCGCGCAGAAGT returned a sensor-assay potency score (higher = more potent) of -1.83. Same read-out and setting: for TACGCCGCGGCCTCGGCCCCGC the value was -1.68. On the same count and under the same terms, in the case of CAGAAGTCCTTACTCAGGCGGC it was -1.6; in that of AAGTCCTTACTCAGGCGGCCGC, -1.52; in that of TTACTCAGGCGGCCGCCCGGGG, -1.34. Still for that read-out and setting: for AGGGCCTCGAACTCCCGCGCGC the value was -1.88.

For the next assay, the target named is C18orf34. The description is as above. The following applies: shRNA.
Regarding TATTCTTTCTTGATCTCTGTTG, the sensor-assay potency score (higher = more potent) is -0.0146. Still for that read-out and setting: for TTGTCTTACTTTTAGTTGCTTC the value was -0.608; for TTTTGTTGACACAAGGTGCTGG, 0.854. Still for that read-out and setting: in the case of TTCTTCATTAACTTTTCTGTGT it was 0.0915; in that of TTTCATCTCTCTTTTCTCCTGG, 0.616. On the same count and under the same terms, in the case of TTTTTTATTGTCTTCCGTCAGT it was -0.408; in that of TAATTCTATAACATCACTCAAA, -0.981. Sequence TTCATCTTCTAGTTGAAGCAGA registered a sensor-assay potency score (higher = more potent) of -0.375. The same measure, in the same setting: in the case of TAGTTTTTTCTGAAGCACCATT it was -0.995.

Sequence TTGTCGAGACTTCTGATTCTTT returned a sensor-assay potency score (higher = more potent) of -0.716. For TTGAAGTTCCTGATTCTGCTTA, the sensor-assay potency score (higher = more potent) was determined as 0.774. TACACTGTTATCTGAACTGTGT: the sensor-assay potency score (higher = more potent) was found to be 0.065.

The record behind these values is the OligoGym collection.
Further: reference of the scale not given here.
